Experimental findings from PubChem BioAssay (EPA / NIEHS) are described below.

The source made the active and inactive calls. The calls were made as follows: active = hit-call score of the fitted dose curve at least 0.9, where 1 is the maximum; inconclusive = response in the unintended direction; inactive = score below 0.9.

What is called AC50 is the concentration at which the activity in the assay is half-maximal.

Estrogen receptor beta (Homo sapiens), sequence (Q92731 whole entry, looked up, the tested form may be a part): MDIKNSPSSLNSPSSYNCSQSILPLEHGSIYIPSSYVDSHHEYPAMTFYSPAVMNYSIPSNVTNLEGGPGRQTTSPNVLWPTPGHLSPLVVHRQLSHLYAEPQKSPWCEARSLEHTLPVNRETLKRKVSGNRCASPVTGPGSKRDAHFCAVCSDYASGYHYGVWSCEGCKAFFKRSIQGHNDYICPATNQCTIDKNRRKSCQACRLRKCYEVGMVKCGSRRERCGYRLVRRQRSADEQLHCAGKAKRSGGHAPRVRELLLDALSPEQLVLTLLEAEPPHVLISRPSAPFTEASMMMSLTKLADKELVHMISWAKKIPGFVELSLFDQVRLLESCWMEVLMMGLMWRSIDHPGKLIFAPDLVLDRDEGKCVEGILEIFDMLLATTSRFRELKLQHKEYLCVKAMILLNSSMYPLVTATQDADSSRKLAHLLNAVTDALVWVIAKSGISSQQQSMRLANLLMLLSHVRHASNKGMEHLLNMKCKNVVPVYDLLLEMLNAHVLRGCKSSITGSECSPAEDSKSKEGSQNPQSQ

The test concerns the target Estrogen receptor beta (Homo sapiens) (UniProt Q92731). The test can be described thus: OT_ER_ERbERb_1440: Odyssey Thera (OT) 24-hour HEK293T Protein-Complementation Assay for Estrogen Receptor-beta/-beta Homodimer (AID 2283380).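 Also: fluorescence gain from ER beta LBD homodimer complementation read by laser scanning cytometry; scored as signal increase over DMSO baseline for both agonists and antagonists.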 The method, boiled down:
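Fluorescence increase, nuclear for agonists or whole-cell for antagonists, relative to DMSO vehicle, quantified by laser scanning cytometer after fixation and Draq5 staining. Readout from 24 h treatment of HEK293T cells carrying complementation-paired ER beta LBD (aa 310-547).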
With `O=C(Oc1ccccc1)c1ccc(O)cc1`, the AC50 is 4.86 µM (active). For the compound `CC(C)=CCC[C@](C)(O)[C@@H]1CC=C(C)CC1`, the call was inactive. Regarding `CCN(CC)c1ccc(C(=C2C=CC(=[N+](CC)CC)C=C2)c2ccc(S(=O)(=O)O)cc2S(=O)(=O)[O-])cc1`, the result was inactive. Turning to `CCCCCCCCCCCCCOS(=O)(=O)O`, the compound was classed as inactive. As to `C=O`, the result was inactive. Turning to `O=C(O)CCCCCCCC(=O)O`, the compound was called inactive. Consider `CCCC/C=C\CCCCCCCCCC=O`, for which the compound was called inactive. With `C=CCOc1nc(OCC=C)nc(OCC=C)n1`, the AC50 is 25.5 µM (active). As for `O=C1C(c2[nH]c3ccc(S(=O)(=O)O)cc3c2O)=Nc2ccc(S(=O)(=O)O)cc21`, the call was inactive.

As to `O=C[C@@H](O)[C@H](O)[C@H](O)CO`, the result was inactive.

With `CCCCCOC(=O)CCC`, the result was inactive. With `O=C(Cl)c1cccc(C(=O)Cl)c1`, the outcome was inactive. The same measure, in the same setting: to `NCCNCCN` belongs “inactive”; to `CC(C)CCCCCCCOC(=O)c1ccc(C(=O)OCCCCCCCC(C)C)c(C(=O)OCCCCCCCC(C)C)c1`, “inactive”. Regarding `CCCCCCCCCCCCCCCCCC(=O)OCC(CC)CCCC` (centres undefined), the result was inactive. Consider `CCCCC[Si](OCC)(OCC)OCC`, for which the result was inactive. Consider `CC1(C)C(=O)N(Br)C(=O)N1Cl`, for which the compound was called inactive. Take `CCCCC(CC)COC(=O)/C=C\C(=O)OCC(CC)CCCC` (centres undefined): the compound was called inactive. On the same count and under the same terms, to `C=CC(C)(O)CCC=C(C)CCC=C(C)C` (centres undefined) belongs “inactive”.

With `O=c1cc(-c2ccccc2)oc2cc(O)cc(O)c12`, the AC50 is 11 µM (active). Take `C=CC[N+](C)(C)CC=C`: the outcome was inactive. With `COc1ccc(O)cc1`, the result was inactive.

Turning to `CC(C)=CCCC(C)=CCCC(C)=CCO`, the half-maximal activity concentration (AC50) was 12.8 µM (active). For the compound `CCCCCCCCCCCCCCCC(=O)O`, the call was inactive.
